Here are results for 27 compounds from PubChem BioAssay (NCI).

About 83,000 compounds went through this panel and 20% of them were active in at least one assay; those are over-represented in the sample as a whole.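 96-well plates, one dose, 48 hours. Percent growth reported; active if below 10.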 Calls of active or inactive are those of the source.

For the test, the system named is HL-60(TB) leukemia. The experiment in a line: NCI-60 one-dose screen, 48 h (100 = growth as untreated, 0 = no growth, -100 = all killed). Conditions: 10 µM unless noted.
Regarding `C=CC(=O)Nc1ccc(C(=O)/C=C/c2ccc(N(C)CCF)cc2)c(O)c1`, the growth is -32.2% (active).

In the case of `CC(=O)Nc1cccc(Nc2nccc(N[C@@H](C)c3ccccc3)n2)c1`, the growth was 5.18% (active).

On to `CCCn1c(O)c(N=Nc2nc(-c3cc4ccccc4oc3=O)cs2)c2cc(Br)ccc21`, for which the growth was 99.3% (inactive).

In the case of `C/C(=N\N=C\c1ccc(Cl)c([N+](=O)[O-])c1)c1ccc2c(c1)Nc1ccccc1S2`, the growth is 51% (inactive).

As for `O=C1CC(c2ccc(I)cc2)OC2C=Cc3ccccc3C12` (configuration not stated), the growth was 89% (inactive).

With `NS(=O)(=O)c1ccc(NNC(=O)CCC(=O)c2ccccc2)cc1`, the growth was 75.3% (inactive).

Take `NS(=O)(=O)c1ccc(NC(=O)CSc2ccc(-c3ccccc3)nn2)c(Br)c1`: the growth is 99.2% (inactive).

Consider `N/C(=N\c1nc2ccc([N+](=O)[O-])cc2s1)NC(=O)Nc1ccccc1Cl`, for which the growth was 67.3% (inactive).

`Cc1ccc(C2CC(c3ccc(NC(=O)Nc4ccccc4)cc3)=NN2c2ccc(S(C)(=O)=O)cc2)cc1` (configuration not stated): the growth was 13.4% (inactive).

Consider `CC1(c2ccccc2)NC(=O)N(CC(=O)Nc2ccc(C(=O)/C=C/c3ccc(Br)cc3)cc2)C1=O` (configuration not stated), for which the growth was 20.8% (inactive).

For the compound `O=C(Nc1ccc(Cl)c([N+](=O)[O-])c1)Nc1ccc(Cl)c([N+](=O)[O-])c1`, the growth was 2.93% (active).

As to `Cc1ccc(/C=C/C(=O)c2ccc(S(=O)(=O)NCCNc3nc(N(C)C)nc(N4CCOCC4)n3)cc2)cc1`, the growth is 30.7% (inactive).

Turning to `CC1(c2ccccc2)NC(=O)N(CC(=O)Nc2ccc(C(=O)/C=C/c3ccccc3)cc2)C1=O` (configuration not stated), the growth is 10.1% (inactive).

For the compound `Cc1nn(-c2ccccc2)c2nc(C)n(CC(=O)N/N=C/c3ccccc3O)c(=O)c12`, the growth is 7.2% (active).

Take `N/N=C(\N)c1c(N)nc(=S)[nH]c1-c1ccc(Cl)cc1Cl`: the growth is 89.1% (inactive).

On to `COc1ccc(/C=C/C(=O)c2ccc(S(=O)(=O)NCCNc3nc(N(C)C)nc(N4CCOCC4)n3)cc2)cc1`, for which the growth is 67.1% (inactive).

Regarding `COc1ccc2c(c1)N=C(C(=O)O)/C2=C/c1sc(Nc2ccc(O)cc2)nc1O`, the growth was 85.8% (inactive).

Regarding `Clc1ccc2c(N/N=C/c3c[nH]c4ccc(Br)cc34)ccnc2c1`, the growth was -74.7% (active).

With `O=C(Nc1ccc(Br)cc1)Nc1ccc(-c2ccc3c(c2)NC(=O)/C3=C\c2ccc[nH]2)cc1`, the growth was 33.4% (inactive).

As to `N#Cc1c(NC(=O)c2ccc(C(F)(F)F)c(Cl)c2)sc2c1CCC(=O)C2`, the growth was -14.4% (active).

As to `COc1ccc(C2=NN(C(C)=O)C(c3ccc(OCc4ccc(Cl)cc4)c(OC)c3)C2)cc1OC` (configuration not stated), the growth was 34.6% (inactive).

Regarding `COc1ccc(C(SCCNCc2cc(N(C)C)ccn2)(c2ccccc2)c2ccccc2)cc1`, the growth was -43.7% (active).

For `COc1ccc(C(=O)/C=C/c2cc(F)cc(C(F)(F)F)c2)cc1S(N)(=O)=O`, the growth is -4.63% (active).

For `C#C[C@]1(O)CC[C@H]2[C@@H]3CC=C4c5sc(-c6ccc([N+](=O)[O-])cc6)nc5CC[C@]4(C)[C@H]3CC[C@@]21C`, the growth was 23.7% (inactive).

Regarding `N#C/C(=C1/C(=O)Nc2ccccc21)c1nnc(NC(=O)c2ccc(-n3c(=O)[nH]c4ccccc4c3=O)cc2)s1`, the growth is 7.15% (active).

With `CC1CCc2c(sc3nc(SCC(=O)c4cccc([N+](=O)[O-])c4)n(-c4ccccc4)c(=O)c23)C1` (configuration not stated), the growth is 87.1% (inactive).

As to `Nc1cc(-c2c[nH]c3ccc(Cl)cc23)nc2cc(-c3c[nH]c4ccccc34)nn12`, the growth was -18.2% (active).
